Reference: PubChem BioAssay (Tox21)
Inconclusive results are not listed. Calls of active or inactive are those of the source. Unless noted, calls come from the whole dose curve; as a rule, active = well fitted curve in the direction sought with a large enough effect in the repeat runs; inconclusive = weak or mixed curves; inactive = no such curve, though single readings can be large; an effect the other way counts as inactive or inconclusive.

What was measured:
[1] = qHTS assay for small molecule agonists of the p53 signaling pathway (AID 651631; calls by dose curve; note: nearly all actives have a fitted effect of over 15% in size)
In short: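 p53RE-bla HCT-116 cells; compounds 16 h, 37 °C; LiveBLAzer B/G FRET substrate 2 h RT; fluorescence intensity read-out, qHTS format.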

[2] = qHTS assay for small molecules that induce genotoxicity in human embryonic kidney cells expressing luciferase-tagged ATAD5 (AID 651632); note: nearly all actives have a fitted effect of over 15% in size
In short: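 Increased luciferase signal from ATAD5-tagged reporter cells indicates DNA-damage-driven ATAD5 induction. HEK293T cells are treated for 16 hr at 37C before detection with Amplite.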

[3] = qHTS assay for small molecule agonists of the p53 signaling pathway - cell viability (AID 651633; calls by dose curve;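 note: p53RE-bla HCT reporter cells with a stable beta-lactamase p53 reporter; series mostly up to about 83 µM; nearly all actives have a fitted effect of over 30% in size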)
In short: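 Viability counter-read: CellTiter-Glo luminescence (30 min, room temperature) in the same p53RE-bla plates. These plates had been exposed to compounds for 16 h at 37 C.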

[4] = qHTS assay for small molecules that induce genotoxicity in human embryonic kidney cells expressing luciferase-tagged ATAD5 - cell viability (AID 651634; calls by dose curve; note: nearly all actives have a fitted effect of over 25% in size)
In short: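 Cytotoxicity counterscreen in HEK293T cells bearing an ATAD5-luciferase reporter: live-cell protease activity measured by CellTiter-Fluor fluorescence after 15.5 hr compound exposure.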

[5] = qHTS assay for small molecule disruptors of the mitochondrial membrane potential - cell viability (AID 720634; calls by dose curve;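 note: human HepG2 liver cancer cells; series mostly up to about 83 µM; nearly all actives have a fitted effect of over 20% in size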)
In short: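 After overnight attachment at 37 C, HepG2 cells received compound or DMSO vehicle for 1 hr. Viability is then taken from ATP-driven luminescence following a 30 min room-temperature CellTiter-Glo step.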

[6] = qHTS assay to test for compound auto fluorescence at 590 nm (red) in HepG2 cells (AID 720674)
In short: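 1 hr compound incubation on HepG2 cells, 37 C, 5% CO2; plate read ex 540 nm / em 590 nm; intensities reported as Rose Bengal sodium equivalents.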

[7] = qHTS assay to test for compound auto fluorescence at 535 nm (green) in HepG2 cells (AID 720675)
[8] = qHTS assay to test for compound auto fluorescence at 460 nm (blue) in HEK293 cells (AID 720678)
In short: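 Blue read-out at excitation 405 nm and emission 460 nm follows overnight compound exposure of HEK293 cells at 37C in 5% CO2. Activity is given as auto fluorescence equivalency to triamterene.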

[9] = qHTS assay to test for compound auto fluorescence at 590 nm (red) in HEK293 cells (AID 720679)
In short: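 Red channel, Ex/Em 540/590nm; signal expressed as equivalency to Rose Bengal sodium. HEK293, 2,000 cells/well, 10% dialyzed FBS; 23 nL compound pinned after 4-5 hr attachment; overnight 37C/5% CO2 before reading.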

[10] = qHTS assay to test for compound auto fluorescence at 535 nm (green) in HEK293 cells (AID 720680)
[11] = qHTS assay to test for compound auto fluorescence at 460 nm (blue) in HEK293 cell free culture (AID 720681)
In short: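 Blue fluorescence (Ex 405/Em 460 nm, triamterene-equivalent) was read immediately after pin transfer of compound or DMSO into medium (DMEM, 10% FBS) without cells.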

[12] = qHTS assay to test for compound auto fluorescence at 535 nm (green) in HEK293 cell free culture (AID 720682)
In short: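 Cell-free medium (DMEM, 10% FBS) receives compound or DMSO by pintool. Plate read directly at Ex 485/Em 535 nm. Signal converted to fluorescein equivalency.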

[13] = qHTS assay to test for compound auto fluorescence at 590 nm (red) in HEK293 cell free culture (AID 720683)
In short: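 Red-channel autofluorescence of compounds in culture medium (DMEM, 10% FBS), no cells, measured at 540/590 nm. Rose Bengal sodium is the reference fluorophore for equivalence.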

[14] = qHTS assay to test for compound auto fluorescence at 460 nm (blue) in HepG2 cell free culture (AID 720685)
In short: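 Compound (23 nL) or DMSO pinned into cell-free MEM with 10% FBS; blue fluorescence read at 405/460 nm excitation/emission, expressed as auto-fluorescence equivalency to triamterene.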

[15] = qHTS assay to test for compound auto fluorescence at 535 nm (green) in HepG2 cell free culture (AID 720686)
[16] = qHTS assay to test for compound auto fluorescence at 460 nm (blue) in HepG2 cells (AID 720687)
In short: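 Blue-channel autofluorescence (Ex/Em 405/460 nm, triamterene-equivalent) was measured after 1 hr compound exposure at 37 C, 5% CO2. Cells were HepG2, plated overnight at 37 C in MEM plus 10% FBS.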

[17] = target: Glucocorticoid receptor (Homo sapiens) (UniProt P04150); assay: qHTS assay to identify small molecule agonists of the glucocorticoid receptor (GR) signaling pathway (AID 720691; active = well fitted activation curve with a large enough effect in the signal ratio in the repeat runs, not every such curve was filed as active; the % refers to the signal ratio)
In short: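 Agonist mode in a HeLa line carrying a GRE-controlled beta-lactamase reporter. Compounds act for 18 h at 37 C before a 2 h room-temperature FRET substrate step and fluorescence reading.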

[18] = target: Glucocorticoid receptor (Homo sapiens) (UniProt P04150); assay: qHTS assay to identify small molecule antagonists of the glucocorticoid receptor (GR) signaling pathway (AID 720692; active = well fitted inhibition curve with a large enough effect in the signal ratio in the repeat runs, not every such curve was filed as active; the % refers to the signal ratio)
In short: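 Cells plated, rested 4 h at 37 C/5% CO2; compounds in DMSO pin-transferred; dexamethasone added to 5 nM final; 18 h at 37 C; B/G FRET substrate added, 2 h room temperature; fluorescence measured.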

[19] = qHTS assay to test for compound auto fluorescence at 590 nm (red) in HepG2 cell free culture (AID 720684)
In short: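 Plate contents were MEM with 10% FBS plus test compound or DMSO, no cells. Fluorescence was recorded with 540 nm excitation and 590 nm emission.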
% is set by controls: 0 for no effect and ±100 for the full control effect.

Sequence of Glucocorticoid receptor (Homo sapiens) (P04150 whole entry, looked up): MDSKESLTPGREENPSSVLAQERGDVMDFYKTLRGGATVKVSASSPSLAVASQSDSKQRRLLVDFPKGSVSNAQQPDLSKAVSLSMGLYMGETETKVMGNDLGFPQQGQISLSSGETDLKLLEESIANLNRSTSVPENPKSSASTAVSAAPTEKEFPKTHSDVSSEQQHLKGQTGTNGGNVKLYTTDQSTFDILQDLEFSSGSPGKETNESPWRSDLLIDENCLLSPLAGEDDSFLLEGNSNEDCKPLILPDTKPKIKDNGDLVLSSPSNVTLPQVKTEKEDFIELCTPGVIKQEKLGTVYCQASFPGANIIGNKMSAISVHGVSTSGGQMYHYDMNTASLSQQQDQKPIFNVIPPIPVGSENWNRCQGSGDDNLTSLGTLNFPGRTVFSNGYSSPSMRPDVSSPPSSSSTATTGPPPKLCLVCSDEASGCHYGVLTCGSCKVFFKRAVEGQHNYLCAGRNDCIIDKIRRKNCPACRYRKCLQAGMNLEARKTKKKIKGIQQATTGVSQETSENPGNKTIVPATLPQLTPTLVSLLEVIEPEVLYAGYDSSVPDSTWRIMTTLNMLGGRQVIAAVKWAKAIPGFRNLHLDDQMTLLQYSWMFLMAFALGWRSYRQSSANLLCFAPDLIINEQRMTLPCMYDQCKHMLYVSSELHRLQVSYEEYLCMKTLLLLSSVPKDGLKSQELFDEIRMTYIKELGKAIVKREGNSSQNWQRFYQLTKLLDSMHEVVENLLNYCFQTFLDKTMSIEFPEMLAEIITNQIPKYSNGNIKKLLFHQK

CCCCCCN
inactive: outcome [1] | Potency [2] | outcome [3] | Potency [4] | outcome [5] | outcome [6] | outcome [7] | outcome [8] | outcome [9] | outcome [10] | outcome [11] | outcome [12] | outcome [13] | outcome [14] | outcome [15] | outcome [16] | Potency [17] | outcome [18]

CO[C@@H]1[C@@H](OC(N)=O)[C@@H](O)[C@H](Oc2ccc3c(O)c(NC(=O)c4ccc(O)c(CC=C(C)C)c4)c(=O)oc3c2C)OC1(C)C
inactive: outcome [1] | Potency [2] | outcome [3] | Potency [4] | outcome [5] | fluorescence, relative to Rose Bengal [6] -0.195% [at 18.6 µM] | fluorescence, % of fluorescein control [7] -0.0594% [at 18.6 µM] | fluorescence, % of triamterene [8] 0.0216% [at 18.6 µM] | fluorescence, % of fluorescent control [9] 0.173% [at 18.6 µM] | fluorescence, % of fluorescein [10] -0.0123% [at 18.6 µM] | fluorescence, % of fluorescent control [11] 0.0286% [at 18.6 µM] | activity change [12] -0.156% [at 18.6 µM] | fluorescence, % of fluorescent control [13] 0.0652% [at 18.6 µM] | fluorescence, % of Rose Bengal [19] 0.235% [at 18.6 µM] | fluorescence, % of fluorescent control [14] 0.0828% [at 18.6 µM] | fluorescence, % of fluorescein control [15] -0.0494% [at 18.6 µM] | fluorescence, % of fluorescent control [16] 0.0292% [at 18.6 µM] | outcome [18]

CCCCN
inactive: outcome [1] | Potency [2] | outcome [3] | Potency [4] | outcome [5] | outcome [6] | outcome [7] | outcome [8] | outcome [9] | outcome [10] | outcome [11] | outcome [13] | outcome [14] | outcome [15] | outcome [16] | Potency [17] | outcome [18]

C=C(C)C(=O)OCC(C)(C)COC(=O)C(=C)C
inactive: outcome [1] | Potency [2] | outcome [3] | Potency [4] | outcome [5] | outcome [6] | outcome [7] | outcome [8] | outcome [9] | outcome [10] | outcome [11] | outcome [13] | outcome [19] | outcome [14] | outcome [16]

CC(=O)OC(C)OC(=O)C(C)c1ccc(-c2ccccc2)c(F)c1 (stereo not drawn)
inactive: outcome [1] | Potency [2] | outcome [3] | Potency [4] | outcome [5] | outcome [6] | outcome [7] | outcome [8] | outcome [9] | outcome [10] | outcome [11] | outcome [12] | outcome [13] | outcome [14] | outcome [15] | outcome [16] | outcome [18]

CN(CCOc1ccc(NS(C)(=O)=O)cc1)CCc1ccc(NS(C)(=O)=O)cc1
inactive: outcome [1] | Potency [2] | outcome [3] | Potency [4] | outcome [5] | outcome [6] | outcome [7] | outcome [9] | outcome [10] | outcome [11] | outcome [12] | outcome [13] | outcome [19] | outcome [14] | outcome [15] | outcome [16]

CCCC(=O)C(C)=O
inactive: outcome [1] | Potency [2] | outcome [3] | Potency [4] | outcome [5] | outcome [6] | outcome [7] | outcome [8] | outcome [9] | outcome [10] | outcome [12] | outcome [13] | outcome [19] | outcome [14] | outcome [15] | outcome [16] | outcome [18]
